Screening results as filed in PubChem.
APE1 inh = inhibitors of human APE1 endonuclease | P27695 | recombinant APE1, TAMRA/BHQ-2 abasic DNA cleavage fluorescence | Potency, µM (highest dose often 65.8 µM), without a hit: top-dose activity change, negative = inhibition, actives largely listed as inhibitors | actives 0.35% (n = 350,000) | AID 2517;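 note: plate controls were vehicle for no effect and reference inhibitor for full effect; nearly all actives have a fitted effect of over 55% in size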
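Compound pre-exposure to 0.75 nM APE1, 15 min at ambient temperature. Reaction initiated with 50 nM TAMRA/BHQ-2 THF substrate, read immediately in kinetic mode, 525 nm excitation, 598 nm emission.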
Pol kappa inh = inhibitors of human DNA polymerase kappa | Q9UBT6 | actives 0.53% (n = 400,000) | purified Pol kappa, fluorescent DNA synthesis assay, 10 min | AID 588579 | Potency, µM (top dose mostly 107 µM), inactives show at the top dose activity, negative = inhibition, actives largely listed as inhibitors; note: % is set by controls: 0 for no effect and ±100 for the full control effect
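Pol kappa 10 nM + cpd, 15 min RT; start w/ substrate 50 nM final; fluorescence kinetic read, 0 and 10 min. Neg ctrl: buffer, no enzyme.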
Pol iota inh = inhibitors of human DNA polymerase iota. Q9UNA4. Pol iota fluorescent replication assay, 10 min. Potency, µM (doses to about 115 µM), for the others: at the highest dose activity, negative = inhibition, most hits filed as inhibitors. actives 1% (n = 390,000)
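Fluorescent replication assay read twice, at 0 min and 10 min after adding 50 nM (final) substrate. Enzyme (10 nM) and compounds were first incubated 15 min at room temperature; enzyme-free buffer wells were negative controls.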
Pol eta inh = blocks human DNA polymerase eta activity; Q9Y253; recombinant Pol eta, fluorescent DNA replication assay; Potency, µM (top dose mostly 114 µM), for inactives: at the highest dose activity change, negative = inhibition, hits mostly inhibitors; actives 1.2% (n = 390,000); AID 588591; note: % is set by controls: 0 for no effect and ±100 for the full control effect
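Fluorescent replication assay: 50 nM final substrate added after a 15 min room-temperature compound preincubation with 10 nM enzyme. Signal taken at 0 min and again at 10 min.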
Pol beta inh = DNA polymerase beta (human) inhibition; AID 485314; actives 1.3% (n = 340,000); Potency, µM (doses to about 114 µM), for inactives: at the top dose activity change, negative = inhibition, usual class: inhibitors; P06746; Pol beta primer extension/strand displacement, fluorescence kinetic; note: % is set by controls: 0 for no effect and ±100 for the full control effect
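Pol beta (10 nM) and compounds were preincubated 15 min at room temperature, then 50 nM substrate (final) started primer extension/strand displacement. Reads were taken at 0 and 10 min; concentration-response data were fitted to a four-parameter Hill equation.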
L3MBTL1 block = blocks human L3MBTL1 | AID 485360 | actives 0.66% (n = 230,000) | AlphaScreen L3MBTL1–H3K9me1 peptide binding | Potency, µM (titrated, usually from 57.1 µM), without a hit: at the highest dose activity, negative = inhibition, actives largely listed as inhibitors; note: % is set by controls: 0 for no effect and ±100 for the full control effect; nearly all actives have a fitted effect of over 60% in size
Target sequence (Q9Y468 whole entry, looked up): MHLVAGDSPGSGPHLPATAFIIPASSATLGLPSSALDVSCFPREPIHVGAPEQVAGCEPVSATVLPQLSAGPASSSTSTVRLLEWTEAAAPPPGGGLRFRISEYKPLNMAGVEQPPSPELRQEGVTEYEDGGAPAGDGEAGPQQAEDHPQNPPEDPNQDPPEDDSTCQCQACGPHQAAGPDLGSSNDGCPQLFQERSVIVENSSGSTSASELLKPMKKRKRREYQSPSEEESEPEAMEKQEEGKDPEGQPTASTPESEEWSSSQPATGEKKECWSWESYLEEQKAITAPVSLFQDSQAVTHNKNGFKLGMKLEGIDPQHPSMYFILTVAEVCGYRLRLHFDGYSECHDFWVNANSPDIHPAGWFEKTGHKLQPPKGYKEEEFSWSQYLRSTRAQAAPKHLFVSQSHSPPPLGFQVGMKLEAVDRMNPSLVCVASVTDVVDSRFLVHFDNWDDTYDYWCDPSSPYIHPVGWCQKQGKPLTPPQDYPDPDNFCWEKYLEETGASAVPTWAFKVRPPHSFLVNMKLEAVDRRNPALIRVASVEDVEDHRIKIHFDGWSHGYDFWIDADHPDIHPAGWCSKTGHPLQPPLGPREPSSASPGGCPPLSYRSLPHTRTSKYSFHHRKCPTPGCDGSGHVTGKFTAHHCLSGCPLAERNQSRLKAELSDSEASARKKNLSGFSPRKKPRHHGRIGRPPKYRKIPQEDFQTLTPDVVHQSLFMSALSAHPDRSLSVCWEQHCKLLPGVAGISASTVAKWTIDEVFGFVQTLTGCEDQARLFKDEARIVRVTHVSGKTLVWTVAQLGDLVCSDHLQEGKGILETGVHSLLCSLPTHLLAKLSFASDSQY
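Displacement of a biotinylated histone H3(1-15) peptide monomethylated at Lys9 (75 nM) from L3MBTL1 (50 nM) was measured by AlphaScreen after a 30 min room-temperature compound incubation; cefsulodin titration served as intraplate control.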
The depositor's hits bear a star; u = inconclusive; x = no result shown; ! = a repeat was not active; [ ] = dose if it differs, or a comment. The list is not random: actives were taken first. Their share in the collection is about 2.5%. Calls come from the whole dose curve; as a rule, active = well fitted curve in the direction sought with a large enough effect; inconclusive = small, poorly fitted or top-dose-only effect, or another doubt; inactive = no such curve, though single readings can be large; an effect the other way counts as inactive or inconclusive. Potency is the fitted concentration of half-maximal effect.

SMILES | APE1 inh | Pol kappa inh | Pol iota inh | Pol eta inh | Pol beta inh | L3MBTL1 block
Cc1ncc(CO)c(/C=N/NC(=S)Nc2ccc(Cl)c(Cl)c2)c1O | 11.9% | -0.3% | -17.7% | -8.0% | 18.8% | u
N=C1SC(c2ccccc2)C(=O)N1c1ncc(Cc2ccccc2Cl)s1 (configuration not stated) | -1.2% | u | u | u | 17.8µM* | 12.3%
CN(CC(=O)O)S(=O)(=O)c1cccs1 | -5.3% | 2.7% | 89.1µM* | 3.4% | 17.2% | 44.3%
C#CCOCCOCCOCCNc1nc(N2CCN(C(=O)[C@H](Cc3ccc(O)cc3)n3cc([C@@H](N)C(C)CC)nn3)CC2)nc(N2CCN(C(=O)[C@H](Cc3cc4ccccc4[nH]3)n3cc([C@@H](N)C(C)CC)nn3)CC2)n1 (some centres not stated) | 13.7% | -13.4% | 28.2µM* | -9.2% | 25.1µM* | u
COC(=O)c1ccc(-n2nnc(-c3nsc(NC(=O)c4ccc(Cl)cc4)n3)c2C)cc1 | x | -8.7% | u | -22.8% | 56.2µM* | x
COc1ccc(CNC(=O)COC(=O)c2ccc(F)c(S(=O)(=O)N3CCOCC3)c2)cc1 | -7.2% | -5.5% | -9.6% | -11.5% | x | 4.5%
COC(=O)c1c(N(S(C)(=O)=O)S(C)(=O)=O)sc2c1CCN(c1ncc(C(F)(F)F)cc1Cl)C2 | 13.4% | -29.7% | 31.6µM* | -12.2% | -22.7% | x
CC(=O)Nc1ccc(-c2ccc(NC(C)=O)c(O)c2)cc1O | u | u | u | 35.5µM* | u | -21.8%
CCC(Cn1nnc2ccccc2c1=O)NC(=O)Nc1cccc(C)c1C (configuration not stated) | x | 4.7% | 5.8% | -20.6% | 72.9% | x
Cc1cc(C)n(Cc2ccc(C(=O)O)cc2)n1 | 1.7% | -1.0%[60.1 µM] | 2.1% | -0.3% | 2.5% | x
C=CC1=C(C)C2=NC1=CC1=NC(=CC3=NC(=CC4=NC(=C2)C(C)=C4CCC(=O)O)C(CCC(=O)O)=C3C)C(C=C)=C1C.[Zn] | 4.47µM* | 3.55µM* | x | x | x | x
Cc1ccc(NC(=O)Cn2c(CCC(=O)O)ccc2-c2ccc(Cl)cc2)cc1 | 2.7% | -8.4% | 2.9% | -3.2% | u | x
CN1C(C(=O)NCC2CC2)CC2Cn3c(nc4cc5ccccc5cc43)C21 (configuration not stated) | 3.98µM* | 2.6% | 6.5% | -5.4% | u | x
COc1ccc(C(=O)NC(=S)Nc2ccc(S(=O)(=O)Nc3cc(OC)ncn3)cc2)cc1 | 16.7% | -14.3% | -2.0% | -1.2% | 39.4% | x
CCCNC(=O)c1ccc(Cn2c(=O)c3cccn3c3cccnc32)cc1 | x | -7.8% | -3.8% | -10.0% | -17.3% | x
Cc1cccc(-n2ccc(=O)c(C(=O)Nc3ccc(S(=O)(=O)Nc4nccs4)cc3)n2)c1 | 25.8% | -15.8% | -18.9% | u | 89.1µM* | x
COc1ccc(N(CCN2C(=O)c3ccccc3C2=O)C(=O)c2cccc([N+](=O)[O-])c2)cc1 | 2.7% | 2.5%[60.1 µM] | -15.0% | u | 0.159µM* | -23.1%
Nc1ccc2nc(-c3ccc(Cl)cc3)[nH]c2c1 | -10.6% | 14.0% | 2.4% | -22.9% | 0.3% | x
Cc1ccc(NC(=O)COC(=O)/C=C/c2ccc(Br)o2)cc1S(=O)(=O)N(C)C | u | u | 44.7µM* | 5.5% | -25.3% | -29.1%
CCOc1cc([N+](=O)[O-])cc(/C=C2/NC(=O)N(Cc3ccccc3F)C2=O)c1O | u | u | u | 50.1µM* | u | -8.7%
CCC(CC)c1nn2c(=O)cc(COc3ccc(NC(=O)c4cccc(C)c4)cc3)nc2s1 | x | -9.3% | 16.7% | -9.9% | -0.9% | x
CCc1ccc(C(=O)COC(=O)c2ccccc2OC)cc1 | 19.4% | -12.9% | 10.4% | -27.2% | 14.5% | x
CC(C)c1nn2c(=O)cc(COC(=O)c3cccc(NC(=O)c4cccs4)c3)nc2s1 | x | 0.5%[60.1 µM] | -5.9% | -20.5% | -0.4% | x
O=c1c2cc(N3CCOCC3)ccc2[nH]c(=S)n1Cc1ccco1 | 6.6% | 79.4µM* | 10µM* | 89.1µM* | u | u
COc1ccc(CNC(=O)COC(=O)c2cc(C)nc3ccccc23)cc1 | -19.7% | -10.3% | 15.9% | 0.7% | x | 1.3%
SMILES | APE1 inh | Pol kappa inh | Pol iota inh | Pol eta inh | Pol beta inh | L3MBTL1 block
O=C(O)CC(Sc1n[nH]c(=S)s1)C(=O)O (configuration not stated) | u | -20.9% | u | 24.8% | 25.1µM* | -87.2%
Fc1cccc(CSc2nc3ncccc3[nH]2)c1 | -1.4% | -2.7% | 5.3% | 1.2% | -0.6% | -4.4%
O=C(N/N=C/c1cc(Cl)ccc1O)c1ccncc1 | 15.2% | -3.7% | 22.8% | u | -0.1% | 25.1µM*
CN1N=C(C(F)(F)F)CC1=O | -3.5% | -14.1% | 50.9% | -0.8% | -1.3% | 15.4%
CC1CCCCC12NC(=O)N(CC(=O)N1CCN(S(=O)(=O)Cc3ccccc3)CC1)C2=O (configuration not stated) | -4.9% | -5.9% | u | -16.2% | x | 10.8%
CC(=O)c1sc(C(=O)O)c(-c2ccco2)c1-c1ccco1 | u | 44.7µM* | u | 22.4µM* | 20µM* | u
Cc1ccc(C)c(NC(=O)CSc2nnc3[nH]c(=O)cc(-c4ccccc4)n23)c1 | x | -5.3%[60.1 µM] | 8.3% | -13.3% | 18.6% | x
O=C1CSC(=S)N1Nc1ccccc1 | x | -6.0% | 31.6µM* | -9.4% | x | x
O=C(/C=C/c1ccco1)Nc1cccnc1 | 14.8% | -25.9% | 37.8% | -3.3% | 2.6% | -14.9%
CC(C)c1ccc(S(=O)(=O)/N=C2\C=C(NS(=O)(=O)c3ccccc3)C(=O)c3ccccc32)cc1 | -20.4% | -20.2% | u | 79.4µM* | u | x
CN(C)C1CCN(Cc2cc(COCc3ccccc3)c3cccnc3c2O)C1 (configuration not stated) | 13.7% | -6.4% | 129.1% | -17.0% | x | 10µM*
Cc1ccc(C(=O)N/N=C/c2cccc(OC(=O)/C=C/c3ccco3)c2)cn1 | 14.1µM* | -36.2% | u | u | 20µM* | 31.6µM*
COc1ccc(NC2CCCN(C(=O)CCN3CCOCC3)C2)cc1 (configuration not stated) | 65.3% | -1.6% | 79.4µM* | -2.6% | 3.7% | x
Cc1cc(OC(C)C(=O)NCc2ccccn2)c2c(C)c(C)c(=O)oc2c1 (configuration not stated) | -2.4% | -2.8% | -4.8% | -3.7% | 14.9% | x
CN(CC(=O)NCCC1=CCCCC1)S(=O)(=O)c1ccc2c(c1)c(=O)n(C)c(=O)n2C | -3.7% | -19.3% | 79.4µM* | -4.7% | 5.3% | x
O=C(Nc1cccc(C(=O)O)c1)/C(=C\c1ccco1)NC(=O)c1ccccc1 | 14.9% | -29.7% | u | u | 16.0% | x
C(=C\n1nnc2ccccc21)/c1ccc[nH]1 | 5.5% | 25.1µM* | u | 50.1µM* | x | u
